Measured values: PubChem BioAssay (NCI)
The panel holds about 83,000 compounds, 20% with a hit somewhere; the sample as a whole holds those more often.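 In brief: 96-well plates, 48 h treatment, single concentration, percent growth endpoint.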 Calls of active or inactive are those of the source. How the source made its calls: active means growth percent below 10; inactive means the rest.

Key:
Test in all cases: NCI-60 one-dose screen, 48 h (100 = growth as untreated, 0 = no growth, -100 = all killed)
Settings in all cases: 10 µM unless noted
OVCAR-5 ovarian = system: OVCAR-5 ovarian
OVCAR-4 ovarian = system: OVCAR-4 ovarian
SK-OV-3 ovarian = system: SK-OV-3 ovarian
IGROV1 ovarian = system: IGROV1 ovarian
OVCAR-3 ovarian = system: OVCAR-3 ovarian
HS 578T breast = system: HS 578T breast
NCI/ADR-RES ovarian = system: NCI/ADR-RES ovarian
T-47D breast = system: T-47D breast
OVCAR-8 ovarian = system: OVCAR-8 ovarian

Measured: growth

Cc1nn(-c2ccccc2)c2ncc3c(c12)C(=O)N(Cc1ccccc1)C3=O
active: OVCAR-4 ovarian -57.8%
inactive: OVCAR-5 ovarian 63.6% | SK-OV-3 ovarian 14.7% | IGROV1 ovarian 14.7% | OVCAR-3 ovarian 19.2% | HS 578T breast 22.7% | NCI/ADR-RES ovarian 42.1% | T-47D breast 43.4%

CC(C)(C)c1cc(O)c(O)c(C(C)(C)C)c1
inactive: OVCAR-8 ovarian 39.8% | OVCAR-5 ovarian 55.3% | IGROV1 ovarian 49.9% | OVCAR-3 ovarian 20.9% | HS 578T breast 43.6% | NCI/ADR-RES ovarian 51.9% | T-47D breast 12.8%

COC(=O)[C@]1(CCSC)N[C@H](c2cn(-c3ccccc3)nc2C)[C@@H]2C(=O)N(c3ccc(C)cc3)C(=O)[C@@H]21
inactive: OVCAR-5 ovarian 94.6% | OVCAR-4 ovarian 112% | SK-OV-3 ovarian 98.5% | IGROV1 ovarian 115% | OVCAR-3 ovarian 114% | HS 578T breast 103% | NCI/ADR-RES ovarian 93.4% | T-47D breast 101%

CC/C=C\C=C/C(=O)N/C=C/CC1Cc2cccc(O)c2C(=O)O1 (configuration not stated)
inactive: OVCAR-8 ovarian 90.5% | OVCAR-5 ovarian 91% | IGROV1 ovarian 79.1% | OVCAR-3 ovarian 86% | HS 578T breast 50.7% | NCI/ADR-RES ovarian 57.2% | T-47D breast 67.2%

COC(=O)[C@]1(CCSC)N[C@H](c2cn(-c3ccccc3)nc2C)[C@@H]2C(=O)N(c3ccccc3)C(=O)[C@@H]21
inactive: OVCAR-5 ovarian 104% | OVCAR-4 ovarian 106% | SK-OV-3 ovarian 95.2% | IGROV1 ovarian 118% | OVCAR-3 ovarian 98.7% | HS 578T breast 93.7% | NCI/ADR-RES ovarian 91% | T-47D breast 108%

CC(=O)c1cc(C(=O)c2ccc3c(c2)Sc2ccccc2N3)c2c(C)cc(C)cn12
active: OVCAR-3 ovarian -26.1%
inactive: OVCAR-5 ovarian 39.7% | OVCAR-4 ovarian 39.8% | IGROV1 ovarian 28.3% | HS 578T breast 20.5% | NCI/ADR-RES ovarian 12.9% | T-47D breast 48.2%

N#CCCN(CCO)c1ccccc1
inactive: OVCAR-8 ovarian 102% | OVCAR-5 ovarian 108% | SK-OV-3 ovarian 101% | IGROV1 ovarian 103% | OVCAR-3 ovarian 105% | HS 578T breast 102% | NCI/ADR-RES ovarian 112% | T-47D breast 92%

Cc1nn(-c2ccccc2)c(Cl)c1C(CC(=O)c1ccc(Cl)cc1)CC(=O)c1ccc(Cl)cc1
inactive: OVCAR-5 ovarian 93.8% | SK-OV-3 ovarian 91.8% | IGROV1 ovarian 101% | OVCAR-3 ovarian 91.7% | HS 578T breast 97.3% | NCI/ADR-RES ovarian 90.2% | T-47D breast 85.8%

Cc1nn(-c2ccc(Cl)cc2)c2nc3c(nc12)C(=O)C(=O)c1ccccc1-3
active: OVCAR-3 ovarian 2.92%
inactive: OVCAR-5 ovarian 95.9% | OVCAR-4 ovarian 48.4% | SK-OV-3 ovarian 93.8% | IGROV1 ovarian 59.1% | HS 578T breast 61.3% | NCI/ADR-RES ovarian 76.5% | T-47D breast 67.6%

Cc1nn(-c2ccccc2)c2nc3c(nc12)C(=O)CCC3
inactive: OVCAR-5 ovarian 104% | OVCAR-4 ovarian 81.4% | SK-OV-3 ovarian 99.7% | IGROV1 ovarian 96.6% | OVCAR-3 ovarian 98.8% | HS 578T breast 97.1% | NCI/ADR-RES ovarian 94.8% | T-47D breast 79.2%

Cc1nn(-c2ccccc2)c2nc(Cl)c(/C=C/C(=O)c3ccccc3)c(-c3ccccc3)c12
inactive: OVCAR-5 ovarian 103% | OVCAR-4 ovarian 107% | SK-OV-3 ovarian 102% | IGROV1 ovarian 120% | OVCAR-3 ovarian 116% | HS 578T breast 95.5% | NCI/ADR-RES ovarian 105% | T-47D breast 107%

Cn1cnc([N+](=O)[O-])c1S(=O)(=O)Oc1ccc(Cl)cc1
inactive: OVCAR-8 ovarian 76.6% | OVCAR-5 ovarian 102% | IGROV1 ovarian 69.8% | NCI/ADR-RES ovarian 95.8%
active: OVCAR-3 ovarian -60.3% | T-47D breast -31.1%

Cc1c(C(N)=O)sc2c1c(=O)n(Cc1ccccc1)c1nnc(SCC(=O)Nc3ccc(Cl)cc3)n21
active: OVCAR-3 ovarian -3.77% | HS 578T breast 6.54% | T-47D breast -23.9%
inactive: OVCAR-5 ovarian 64.9% | SK-OV-3 ovarian 24.8% | IGROV1 ovarian 23.1% | NCI/ADR-RES ovarian 82.2%

COC(=O)[C@]1(C(C)C)N[C@H](c2cn(-c3ccccc3)nc2-c2ccccc2)[C@@H]2C(=O)N(c3ccc(Cl)cc3)C(=O)[C@@H]21
inactive: OVCAR-5 ovarian 101% | OVCAR-4 ovarian 117% | SK-OV-3 ovarian 92.7% | IGROV1 ovarian 103% | OVCAR-3 ovarian 89.1% | HS 578T breast 117% | NCI/ADR-RES ovarian 90.3% | T-47D breast 93.6%

Cc1nn(-c2ccc(Br)cc2)c2nc3c(nc12)C(=O)C(=O)c1ccccc1-3
inactive: OVCAR-5 ovarian 100% | OVCAR-4 ovarian 88.3% | IGROV1 ovarian 81.9% | OVCAR-3 ovarian 101% | HS 578T breast 105% | NCI/ADR-RES ovarian 86.4% | T-47D breast 91.2%

Oc1ccc(-c2nn(-c3ccccc3)cc2-c2nc3ccccc3s2)cc1
inactive: OVCAR-8 ovarian 93.5% | OVCAR-5 ovarian 108% | SK-OV-3 ovarian 99% | IGROV1 ovarian 80.9% | OVCAR-3 ovarian 85.3% | HS 578T breast 92.4% | NCI/ADR-RES ovarian 81.1% | T-47D breast 53%

CCSc1nnc2n(Cc3ccccc3)c(=O)c3c(C)c(C(N)=O)sc3n12
inactive: OVCAR-5 ovarian 94.3% | SK-OV-3 ovarian 88.5% | IGROV1 ovarian 101% | OVCAR-3 ovarian 119% | NCI/ADR-RES ovarian 97.1% | T-47D breast 99.8%

O=C1Cc2cc(CCn3cncn3)c(Cl)cc2N1
inactive: OVCAR-5 ovarian 87.4% | OVCAR-4 ovarian 86.8% | SK-OV-3 ovarian 79.3% | IGROV1 ovarian 84.7% | OVCAR-3 ovarian 71.7% | HS 578T breast 28.6% | NCI/ADR-RES ovarian 52.9% | T-47D breast 99.1%

OC(Cc1cccnc1)c1ccccc1 (configuration not stated)
inactive: OVCAR-8 ovarian 96.5% | OVCAR-5 ovarian 92.8% | SK-OV-3 ovarian 112% | IGROV1 ovarian 114% | HS 578T breast 112% | NCI/ADR-RES ovarian 107% | T-47D breast 112%

Cc1ccc(NC(=O)CSc2nnc3n(Cc4ccccc4)c(=O)c4c(C)c(C(N)=O)sc4n23)cc1
active: OVCAR-4 ovarian -62.3% | OVCAR-3 ovarian 9.55% | HS 578T breast 6.99% | T-47D breast -19.7%
inactive: OVCAR-5 ovarian 75.8% | IGROV1 ovarian 50.8% | NCI/ADR-RES ovarian 92.8%

O=C(/C=C/c1cc2ccccc2[nH]c1=O)c1ccc(Cl)cc1
active: OVCAR-3 ovarian -10.1% | NCI/ADR-RES ovarian -6.67%
inactive: OVCAR-8 ovarian 23.1% | OVCAR-5 ovarian 55.9% | SK-OV-3 ovarian 58% | IGROV1 ovarian 26.4% | HS 578T breast 54% | T-47D breast 34%

O=C1Cc2cc(CCN3CCN(CCOCCO)CC3)c(Cl)cc2N1Cc1ccc(-c2ccccc2-c2nn[nH]n2)cc1
inactive: OVCAR-5 ovarian 96.6% | OVCAR-4 ovarian 89.6% | SK-OV-3 ovarian 93.8% | IGROV1 ovarian 107% | OVCAR-3 ovarian 94.5% | HS 578T breast 85% | NCI/ADR-RES ovarian 90.6% | T-47D breast 101%

COc1ccc(/C=C2\COc3ccc(O)c(O)c3C2=O)cc1OC
inactive: SK-OV-3 ovarian 40.2% | HS 578T breast 17.8%
active: OVCAR-8 ovarian 8.42% | OVCAR-5 ovarian -16.6% | IGROV1 ovarian -33.4% | OVCAR-3 ovarian -16.7% | NCI/ADR-RES ovarian 2.76% | T-47D breast -5.4%
